The results in this text go back to the supplement of paper PMC10105736.

Unmarked numbers belong to inactive results.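 The calls were made as follows: active = MAPPIT score above the 99th percentile of random reference set scores in the same batch; inactive = at or below it.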

Holding throughout (assay): MAPPIT interaction score (arbitrary units); higher = stronger binary interaction signal, active = hit call of the paper
One test deals with fz. Particulars: MAPPIT configuration: N-C; pair source set: Lit-BM-16.
The next test concerns the target fwe. As to conditions: MAPPIT configuration: N-C; pair source set: screen_4.
A further test deals with gsb-n. As to conditions: MAPPIT configuration: N-N; pair source set: Finley_Y2H.
A further test has as its target glob1. As to conditions: MAPPIT configuration: N-N.
The target of the next test is fon. As to conditions: MAPPIT configuration: N-N; pair source set: Finley_Y2H.
Another test addresses flw. Particulars: pair source set: Lit-BM-16.
Another test concerns the target grp. As to conditions: MAPPIT configuration: N-N; pair source set: DPIM.
For a further test, the target named is emb. As to conditions: MAPPIT configuration: N-N; pair source set: Lit-BM-16.
Another test addresses gukh. Particulars: MAPPIT configuration: N-C; pair source set: Lit-BM-16.
The target in the next test is mRpL39. Particulars: MAPPIT configuration: N-N; pair source set: DPIM.
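Also: HEK293T cells with Epo stimulation, STAT-responsive firefly luciferase reporter, fold induction versus unstimulated cells divided by the larger fold induction of two negative controls lacking either bait or prey.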

B1: Patj (protein)
chain: MHLSADISSALQQIEAVKKGIDESDDPKLQMQTAESLSTILGILQDPVFRTIVHVQDSLSELNAQLAQHPSMLPNDFDIDVAGNLVLSLNGGEVMYDFDEQRSSSHSHSAPGSPDKSGGVGEEPRPQSQNSKGAGVADLYATDYAQIQAIELVNDGTGLGFGIIGARNSGVIVKTILPGGVADKDGRLRSGDHILQIGDVNLHEMVSEQVAAVLRQSGTHVRLVVARPVEQSVPTPQYALEPGTAVVPTRVLVDPAELERYLISTGYPEIFGESSTASTPQTTTEDDRFVYRGETSMLIDPNIDLEELLALPETEKLQVELKKDANGLGITIAGYVCEKEELSGIFVKSVSPGSAADLSGRIRVNDRIIEVDGQSLQGYSNHQAVELLKKSGQVVNLRLERYLRGPKFEQLQQAIAANDKLPSSAPGTPSRAPMPTPVATTSSATTTPSRSITRELEEEALPAPEAFMTTPPSVTTMTTTTLSSFGAGKQLVAVRDSLDGSTKIIPTEVVPLADKTEAKNSGVITRHKYYTDPELSDDAETEIIRKWQKIVGSDVEVIVAQIKKFAVGGLGISLEGTVDVEGGREVRPHHYIRSILPDGPVGVNGVLRSGDELLEVNGERLLGMNHLEVVAILKELPLDVRMVCGRNRNSSLLPFSDDTLKKLSNNFENLLPATDRLVKAKSDGSLATAGSVADGDSVAAAAASFSKLKSRSLEPLTGLAMWSSQPQIIELVKGDRGLGFSILDYQDPLDPNDTLIVIRSLVPGGVAQLDGRLIPGDRLLFVNSINLENASLDQAVQALKGASKGVVRIGVAKPLPMTDNSLKACSNASTTSEETLDAQPSPPALPTVAPPAMPPSASMGAEPDLIPDWRN
With B1, the MAPPIT interaction score with fz is 2.4.

B2: Arl8 (protein)
chain: MLALINRILEWFKSIFWKEEMELTLVGLQFSGKTTFVNVIASGQFAEDMIPTVGFNMRKITRGNVTIKVWDIGGQPRFRSMWERYCRGVNAIVYMVDAADLDKLEASRNELHSLLDKPQLAGIPVLVLGNKRDLPGALDETGLIERMNLSSIQDREICCYSISCKEKDNIDITLQWLIQHSKSQSR
Turning to B2, the MAPPIT interaction score with fwe was 3.21.

B3: slp2 (protein)
chain: MVKIEEGLPSSEISAHSLHFQHHHHPLPPTTHHSALQSPHPVGLNLTNLMKMARTPHLKSSFSINSILPETVEHHDEDEEEDVEKKSPAKFPPNHNNNNLNTTNWGSPEDHEAESDPESDLDVTSMSPAPVANPNESDPDEVDEEFVEEDIECDGETTDGDAENKSNDGKPVKDKKGNEKPPYSYNALIMMAIRQSSEKRLTLNGIYEYIMTNHPYYRDNKQGWQNSIRHNLSLNKCFVKVPRHYDDPGKGNYWMLDPSAEDVFIGGSTGKLRRRTTAASRSRLAAFKRSLIGPMFPGLAAYPQFGQFLTYPPTAPSLLASMYQRYNPFAPKGGPGHPGLPPGLPGLPGPPGPQGPPGPPPPPFVAPPTSSELYQRLQYQQLLHQHAAAAALAAHQRQLSVAAASAASQPPPTHHHPHLAVGQAPLSPGGDSPGPSPQPLHKPVTVVSRNS
Turning to B3, the MAPPIT interaction score with gsb-n is -0.371.

B4: eIF2gamma (protein)
chain: MATAEAQIGVNRNLQKQDLSNLDVSKLTPLSPEVISRQATINIGTIGHVAHGKSTVVKAISGVQTVRFKNELERNITIKLGYANAKIYKCDNPKCPRPASFVSDASSKDDSLPCTRLNCSGNFRLVRHVSFVDCPGHDILMATMLNGAAVMDAALLLIAGNESCPQPQTSEHLAAIEIMKLKQILILQNKIDLIKESQAKEQYEEITKFVQGTVAEGAPIIPISAQLKYNIDVLCEYIVNKIPVPPRDFNAPPRLIVIRSFDVNKPGCEVADLKGGVAGGSILSGVLKVGQEIEVRPGVVTKDSDGNITCRPIFSRIVSLFAEQNELQYAVPGGLIGVGTKIDPTLCRADRLVGQVLGAVGQLPDIYQELEISYYLLRRLLGVRTDGDKKGARVEKLQKNEILLVNIGSLSTGGRISATKGDLAKIVLTTPVCTEKGEKIALSRRVENHWRLIGWGQIFGGKTITPVLDSQVAKK
On to B4, for which the MAPPIT interaction score with glob1 (pair source set: RRS) was 0.425.

B5: Slh (protein)
chain: MLTLRERQINAIKQMLNLNSQQPKALAAEPVWKILIYDRVGQDIISPIISIKELRELGVTLHVQLHSDRDSIPDVPAIYFCLPTDENLDRIQQDFSSGLYDVYHLNFLAPITRSKIENLAAAALHAGCVANIHRVYDQYVNFISLEDDFFILKHQQSDQLSYYAINRANTRDEEMEALMDSIVDSLFALFVTLGNVPIIRCPRNSAAEMVARKLEKKLRENLWDARANLFHMDATQAGGGVFSFQRPVLLLLDRNMDLATPLHHTWSYQALVHDVLDLGLNLVYVEDETASAGARKKPKACDLDRNDRFWMTHKGSPFPTVAEAIQEELESYRNSEEEIKRLKTSMGIEGESDIAFSLVNDTTARLTNAVNSLPQLMEKKRLIDMHTKIATAILNFIKARRLDSFFEIEEKVMSKQTLDRPLLDLLRDGEFGQAEDKLRLYIIYFICAQQLPESEQERLKEALQAAGCDLTALAYVQRWKGIMNRSPSISQATQYEGGGTKTVSMFTKLVSQGSSFVMEGVKNLVVKRHNLPVTKITEQVMECRSNAETDDYLYLDPKLLKGGEVLPKNRAPFQDAVVFMVGGGNYIEYQNLVDFIKQKQTSNVQRRIIYGASTLTNARQFLKELSALGGEIQSPTATS
For the molecule B5, the MAPPIT interaction score with fon is -0.252.

B6: Nop17l (protein)
chain: MSASRSRNKQSKLCDDERLDISRDEFNRFQEAFGKEEFRKLFFDYVDEIQDPENRKIYESEITQLEKERGVEVRFIHPKPGFVIKTALDGELKCFINIASCEEIQRPKNEVATDPSSGSRGLSWSIPMAQTTSRDDFDAKNNHCKVFDVVFHPDALHLAMRNKQFRQCLIDTALDAIEREYKVSLDRANLKFPKLDYKGIPRPTVIRKMADNPTAEEQEPHPLAHMFPTKPPAPGKQEPRVLPMKTKPSPVPEFTVPRYTIKHSHDVDLSEYTDELDAKLHVTVPRSLVVEIELPLLRSTAECQLDVTSKSIYLFSERQGAKYRLKLDLPFIVDDKAGRARFDTDMRRLSITLPVVRKSIQEQAQMHETLRHFSREDSGVELHSNSESPVEEDPDGELSDSKADISETSSPSVAPANSPFLKSSVHYQLPSKFDCNVLDNVMAFVLHVPNVQPDSIEQLREQRSLHLKFATIGSGYYPTHYAFYVELSAEHEDSSIESAEAEAWDNNVVLKLCLNSQSETPASYLAGLDATELKEYPVHGQYHVKSKGKVNAKKDNAPLDVKFERNQEGHALKVTIRPGTKEEEEDKENQDQEPESDQQQQQQVQNKKPGKKQRKKNKKERSLSESACADMILQEPLAKTNELQPRATFKLPPQRKQRSYSECNDSTGRSHRGILKRFSRYGPRPSMSDSWSSIDDSSSYSCSVDASGTSLFSQSFGGIPEEDRSDAGLSESCKKTVRFNDHIMKQVFRLDSSILGQRKKNQKRRDLKLRAQQRRLSEGDSVDYEETRGSALKQEENPSRNCNDSGLDLTGAAGAHSNNNESDAKNTMMFEMDD
Regarding B6, the MAPPIT interaction score with flw (MAPPIT configuration: N-C) is 3.31; in the test with flw (MAPPIT configuration: N-N), 0.884.

B7: CG6724 (protein)
chain: MDVDNGEGQVQVHLKTKQEHYAVPDVPYAIDGTVTTVELNTFVNALLRQKDGSSDTDFDFLVFDEYLRGRLCDHLREKAISFEDAIEIEYVERFPAPEPQDCLLHDDWVSAVKARGKWILSGCYDNTLNLWTNKGKHILTISGHTAPIKAVDWISLDEETGRFVSTSQDQTAMLWQWNVGSNSVECVSVCKGHERGVDSVSVSPDGLRFATGSWDTMLKVWSAELDDAVEGSSKRMKESGVRTPKITLQGHRESVSAVQWMDATTLLTGSWDHTLKVWDLSLEGIKTEISTNKSIFDASYSKLNRLILTASADKNLRLYDPRTNQGSVVRNTYLGHNAWVQTVMWSTTEEFLFVSGAYDNQNKLWDCRSPKAPLYDLLGHGEKVLDIDWSNPKYIVSGGVDNTVRVFKSRKALAEEAETK
With B7, in the test with grp, the MAPPIT interaction score is 0.11.

B8: MED6 (protein)
chain: MASRQMTNDHLRLSWHDTQMMATLSPQTVMDYFCRKSNPFYDHMCNNETVRMQRLGPEHLHNMIGLEYILLHVAEPILYVIRKQHRHNPSEATPIADYYIIGGTVYKAPDLANVINSRILNTVVNLQSAFEEASSYARYHPNKGYTWDFSSNKVFSDRSKSDKKDANSAKDENSGTLFQKQRVDMLLAELLRKFPPPIPPMLQNLQQPPPAGDDLNTARNASEMNNATGPLDIKTEGVDMKPPPEKKSK
With B8, in the test with glob1 (pair source set: Lit-BS-16), the MAPPIT interaction score is -0.386.

B9: mbo (protein)
chain: MSLTDVLELNKTELFAKIRNGLPVVQRTQNLLDCKDDLLFAWHAKDSCLLVRNWRSSLAAKVNIQFQTLIPSSLVSLEVDRVLASNEGSLVALSGPRGVVIMELPRRWGPDGYYKDGKPVITCRTFGLDTQLFLKNPHLEVRQVRWHPHSVSDSTLLVLLNNNTIRVYNHSKLRHVWQVGPPVLRSGANNSLCDFGELAVDFDIAPAAKPRVTEPETAGNNETTLDKSNKTLVAAKSLPKQERIEWPMVVLRENGNIYILMTGVDSENTRLQGPVTITPQAHDNYGLESCALMIIPSLPPTIVIAESNGKLHHALLMEAEATEHSFNEVDDSVLIEPAEYVVHVLETVELELGISAPATGKEGGNCPIYLKRDLINELRYFAYHNAGLHAVTVSFIAELQRYLESESDEDRLELAVSASAEYILCTKFDSSETVNAVFGLALLQIPAGIVLLLGSGQVISLKLVIDAQLLVTPNENKPVDSEVSQQESGPPFVDTIKSLLQRSVNQPILADKLSSPSAQESFELLNQAIEVLREQYLKRHDLVRAAFTRHINQIQLKKEQQLQEIQDLEQERELISERAHKLAERFEEISYNQELLVRKCNALMQRANASLPNSVIAEREFSQEVIRLNKVTQSLAAGLETAKKTFNKQRYHIAQSQEDLKKNAYELPEKQHRTITEILTQLTGEIDRQITDVKRINKIVGI
Regarding B9, the MAPPIT interaction score in the test with emb is 0.0885.

B10: dlg1 (protein)
chain: MPVKKQEAHRALELLEDYHARLSEPQDRALRIAIERVIRIFKSRLFQALLDIQEFYELTLLDDSKSIQQKTAETLQIATKWEKDGQAVKIADFIKSSNLNRNCAYEFNNDASSNQTNQSALNQNPIANNVSAQAQAEALSRTFKSELEEILNQRMRIESDTENAKEPTVEQQQKQQQAQQRSSRSPQQQNPQQQQGSKSRSGSQTVNGDDSWLYEDIQLERGNSGLGFSIAGGTDNPHIGTDTSIYITKLISGGAAAADGRLSINDIIVSVNDVSVVDVPHASAVDALKKAGNVVKLHVKRKRGTATTPAAGSAAGDARDSAASGPKVIEIDLVKGGKGLGFSIAGGIGNQHIPGDNGIYVTKLMDGGAAQVDGRLSIGDKLIAVRTNGSEKNLENVTHELAVATLKSITDKVTLIIGKTQHLTTSASGGGGGGLSSGQQLSQSQSQLATSQSQSQVHQQQHATPMVNSQSTEPGSRYASTNVLAAVPPGTPRAVSTEDITREPRTITIQKGPQGLGFNIVGGEDGQGIYVSFILAGGPADLGSELKRGDQLLSVNNVNLTHATHEEAAQALKTSGGVVTLLAQYRPEEYNRFEARIQELKQQAALGAGGSGTLLRTTQKRSLYVRALFDYDPNRDDGLPSRGLPFKHGDILHVTNASDDEWWQARRVLGDNEDEQIGIVPSKRRWERKMRARDRSVKFQGHAAANNNLDKQSTLDRKKKNFTFSRKFPFMKSRDEKNEDGSDQEPFMLCYTQDDANAEGASEENVLSYEAVQRLSINYTRPVIILGPLKDRINDDLISEYPDKFGSCVPHTTRPKREYEVDGRDYHFVSSREQMERDIQNHLFIEAGQYNDNLYGTSVASVREVAEKGKHCILDVSGNAIKRLQVAQLYPVAVFIKPKSVDSVMEMNRRMTEEQAKKTYERAIKMEQEFGEYFTGVVQGDTIEEIYSKVKSMIWSQSGPTIWVPSKESL
In the case of B10, the MAPPIT interaction score is 1.68 with gukh and 0.743 in the test with mRpL39.
